Bioassay records (PubChem BioAssay)
Sampled rows, rich in hits. Any-hit rate of the full collection: about 19%.
DT40 TDP1 no CPT – qHTS for Inhibitors of human tyrosyl-DNA phosphodiesterase 1 (TDP1): qHTS in cells in absence of CPT; DT40 Tdp1-/- hTDP1 cells, no CPT, ATP luminescence, 48 h; 420,000 tested, 15% active; AID 686978, 2013; Potency, µM (top dose mostly 46.2 µM), for the others: at the highest dose activity change, negative = growth inhibition, actives largely listed as inhibitors; further: potency means the concentration at half of the fitted maximal effect; nearly all actives have a fitted effect of over 55% in size
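Camptothecin absent (DMSO only). Human TDP1-complemented DT40 knockout cells, 400 cells/well, 37 °C for minimum 48 hr; ATP measured via CellTiter-Glo, 30 min dark incubation, luminescence.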
IL1B secr inh – qHTS for Inhibitors of Inflammasome Signaling: IL-1-beta AlphaLISA Primary Screen. THP-1 LPS/ATP IL-1B secretion, AlphaLISA, 16 h; stronger effect = lower value. activity change, % at 57.5 µM. 360,000 tested, 4.7% active. AID 743279, 2014; in the data active means activity change below about -50%; inconclusive means mostly about -30% to -49%
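THP-1 cells pretreated 1 hr with compounds (up to 57.5 uM final), then stimulated with LPS (250 ng/mL final) plus ATP (1.25 mM final); secreted IL-1B measured by AlphaLISA after 16 hr, decreased signal indicating inhibition.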
TDP1 cell CPT – qHTS for Inhibitors of human tyrosyl-DNA phosphodiesterase 1 (TDP1): qHTS in cells in presence of CPT | Potency, µM (titrated, usually from 46.2 µM), for inactives: at the top dose activity change, negative = growth inhibition, actives largely listed as inhibitors | AID 686979, 2013 | 420,000 tested, 12% active | chicken DT40 Tdp1-/-;hTDP1 cells + 20 nM CPT, ATP luminescence, 48 h; further: potency means the concentration at half of the fitted maximal effect; nearly all actives have a fitted effect of over 55% in size
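Cell growth measured by CellTiter-Glo luminescence after a minimum 48 h, 37 C compound exposure with 20 nM CPT in Tdp1-knockout DT40 cells stably expressing hTDP1, seeded 400/well; qHTS titration format.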
ELG1 DNA repair – qHTS screen for small molecules that inhibit ELG1-dependent DNA repair in human embryonic kidney (HEK293T) cells expressing luciferase-tagged ELG1. HEK293T ELG1-luciferase reporter, luminescence, 16 h; DNA damage induced by 5-fluorouridine. Potency, µM (series often up to 46.1 µM), inactives show top-dose activity change, negative = inhibition, actives largely listed as inhibitors. 330,000 tested, 2.3% active. AID 504467, 2011; further: potency means the concentration at half of the fitted maximal effect; nearly all actives have a fitted effect of over 55% in size
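Luminescence from the luciferase reporter, measured 30 min after ONE-Glo reagent at room temperature, was the read-out. Beforehand, 2,000 cells per well were exposed for 16 hr at 37 °C to 5-fluorouridine together with compound or vehicle.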
HT1080-NT tox – qHTS for induction of synthetic lethality in tumor cells producing 2HG: qHTS for the HT-1080-NT fibrosarcoma cell line. HT-1080-NT fibrosarcoma viability, CellTiter-Glo ATP luminescence, 48 h. 360,000 tested, 1.6% active. Potency, µM (titrated, usually from 46.1 µM), without a hit: top-dose activity, negative = less viability, usual class: cytotoxic. AID 686970, 2013;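 further: NT is the 2HG producing partner of a matched IDH1 knockdown line; potency means the concentration at half of the fitted maximal effect; 0% = DMSO-treated cells and -100% = media-only wells without cells; nearly all actives have a fitted effect of over 55% in size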
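Compounds were tested in concentration-response format on HT-1080-NT cells for 48 hours at 37 degrees C. Cell viability came from CellTiter-Glo luminescence; curves were classified by r2, response magnitude and activity.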
HT1080 IDH1KD tx – qHTS for induction of synthetic lethality in tumor cells producing 2HG: qHTS for the HT-1080-IDH1KD cell line | HT-1080 IDH1 knockdown viability, ATP luminescence, 48 h | Potency, µM (titrated, usually from 46.1 µM), for the others: at the top dose activity, negative = toxicity, usual class: cytotoxic | 360,000 tested, 2% active | AID 686971, 2013;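 further: potency means the concentration at half of the fitted maximal effect; 0% = DMSO wells and -100% = cell-free medium wells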
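Using the IDH1-knockdown HT-1080 line run in the same batch and compound series as the NT line, viability after 48 h at 37 °C was determined by CellTiter-Glo luminescence and expressed as % activity.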
Active calls of the source: *; ? = inconclusive; · = no result shown; [ ] = another dose, or the depositor's remark. Unless noted, the call rests on the fitted dose curve; in most records, active means well fitted curve in the direction sought with a large enough effect; inconclusive means small, poorly fitted or top-dose-only effect, or another doubt; inactive means no such curve, though single readings can be large; an effect the other way counts as inactive or inconclusive. Unless noted, on the % scale 0 is the no-effect control and ±100 the full control effect.

SMILES	DT40 TDP1 no CPT	IL1B secr inh	TDP1 cell CPT	ELG1 DNA repair	HT1080-NT tox	HT1080 IDH1KD tx
O=C(Oc1ccc(N(Cc2cccs2)C2=NS(=O)(=O)c3ccccc32)cc1)c1ccccc1Cl	5.8µM*	18	6.5µM*	-27%	14%	9%
CCC(=O)c1cc(F)c(N2CCN(S(=O)(=O)c3ccc(C)cc3)CC2)cc1C	21µM*	-9	?	?	-19%	-2%
CCSc1nsc(NC(=O)Nc2ccc(F)cc2F)n1	4.6µM*	-90*	4.6µM*	?	?	-28%
Cc1ccc(OCC(=O)N(Cc2ccc(Cl)cc2)Cc2ccco2)cc1C	21µM*	·	?	·	·	·
COc1cccc(C(=O)Nc2ccccc2N2CCN(C(=O)c3ccccc3)CC2)c1	21µM*	-23	?	23µM*	1%	-2%
Cc1cccc(-c2cc3c(nn2)-c2ccccc2C3=O)c1	?	-20	?	?	3%	0%
COCCNC(=O)c1ccc(N2CC3CC(C2)c2cccc(=O)n2C3)c(NC(=O)c2ccc(Br)o2)c1 (stereo not drawn)	24%	-13	-4%	11%	0%	-1%
COc1ccc(OC)c(C2=NOC(C(=O)NCCN3CCOCC3)C2)c1 (stereo not drawn)	-4%	0	3%	-2%	0%[9.24 µM]	-1%
N#CC1(Nc2ccc3ccccc3c2)CCCC1	-7%	7	14%	·	-1%	1%
O=C(CSc1nnc(NC(=O)c2ccco2)s1)NCc1ccc2c(c1)OCO2	18µM*	-5	-25%	5%	-7%	-3%
O=C(N/N=C/c1ccc(Cl)c([N+](=O)[O-])c1)c1ccc2c(c1)OCCO2	17%	-15	-16%	·	3%	-2%
Cc1ccc2c(c1)cc(C(=O)NCc1ccccc1C)n2C	-25%	·	-17%	·	·	·
COc1ccc(CCNc2nc3cc(OC)c(OC)cc3c3nc(-c4ccccc4)nn23)cc1OC	2.9µM*	·	5.8µM*	·	·	·
COc1ccc(N(C(=O)COc2cccc(C)c2)S(=O)(=O)c2ccc(C)cc2)cc1	-28%	16	18µM*	14%	-11%	-9%
CCNC(=O)C1(C)CCN(C(=O)c2ccc(C#N)cc2)C1 (stereo not drawn)	0%	13	-8%	·	30%	22%
COc1ccc(C(=O)C2CCCN(Cc3cccn3-c3ccccn3)C2)c(OC)c1 (stereo not drawn)	6.5µM*	-93*	8.2µM*	?	6.5µM*	15µM*
Cc1ccc(-n2ncc3c(NCCCc4ccccc4)ncnc32)cc1	-28%	·	-29%	·	·	·
CCOC(=O)c1cc(-c2c(Cl)cccc2Cl)no1	-26%	16	4%	13µM*	9%	6%
CCCCNC(=O)C[C@@H]1C[C@@]2(C(=O)OC)CCCCC=C2N(Cc2cccc3ccccc23)C1=O	?	-22	?	·	?	?
COc1ccccc1CNC(=O)c1cc2sccc2n1Cc1ccc(F)cc1	23µM*	·	21µM*	·	·	·
COc1ccc(-c2cccc(NS(=O)(=O)c3cc(C)c(Cl)cc3C)c2)nn1	23µM*	·	13µM*	·	·	·
COc1ccccc1CNc1ncc(-c2ccc(F)cc2)n1C	?	-18	?	1%	-13%	-7%
COc1ccc(-c2nc(CSCC(=O)N3CCc4ccccc4C3)c(C)o2)cc1OC	21µM*	?	?	?	-12%	-10%
Cc1c(C(=O)N2CCOCC2)sc(NC(=O)c2ccccc2F)c1C#N	-11%	5	-6%	9%	-14%	12%
CCOC(=O)c1csc(NC(=O)CSc2nnnn2-c2ccc(OC)cc2)n1	?	26	?	1%	?	-4%[9.24 µM]
SMILES	DT40 TDP1 no CPT	IL1B secr inh	TDP1 cell CPT	ELG1 DNA repair	HT1080-NT tox	HT1080 IDH1KD tx
COC(=O)c1ccc(CSc2nc3ccccc3c(=O)n2Cc2ccco2)o1	16µM*	3	23µM*	?	?	-11%
O=C(C1=C[C@@H](c2csc3ccccc23)C[C@@H](OCc2ccc(CO)cc2)O1)N1CCN(Cc2ccccc2)CC1	?	-60*	?	?	-26%	-9%
O=C(CSc1nnc(COc2cccc3cccnc23)o1)N1CCCC1	-27%	14	-4%	11%	3%	3%
CC(C)(C)C(=O)c1sc(Nc2ccccc2)nc1N	?	-71*	?	?	-8%	?
CC1(C)OC2CC3C4CC(F)C5=CC(=O)CC[C@@]5(C)C4C(O)C[C@@]3(C)[C@]2(C(=O)CO)O1 (stereo partly drawn)	-23%	·	-18%	·	·	·
O=C(/C=C/[C@H]1O[C@@H](n2cnc3c(NC(=O)c4ccccc4)ncnc32)[C@H](O)[C@@H]1O)NCc1ccc2c(c1)OCO2	-12%	-14	7%	·	23%	17%
Cc1ccc(N=Nc2c(N)nn(-c3ccccc3)c2N)cc1	4.6µM*	0	3.7µM*	?	10µM*	9.2µM*
COc1ccccc1CNC(=O)Cc1csc(NC(=O)Nc2ccccc2OC)n1	23µM*	2	16µM*	?	7%	2%
